From PubChem BioAssay (NCI)
This is part of a sample that, as a whole, favours compounds with a hit. Of some 79,000 tested, about 15% had one in any assay. A number with no mark means an inactive call. Calls of active or inactive are those of the source. No stated cut-off is given here; in the data, active means growth inhibition above about 70%; inactive means the rest.

Tests used:
[1] = NCI Yeast Anticancer Drug Screen. Data for the rad50 strain (AID 155);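 further: 0% = growth of vehicle-only cultures of the same strain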; conditions: S. cerevisiae rad50 strain growth inhibition, active compounds read high
How it was run: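 A DNA repair-deficient yeast mutant serves as the test organism; compound-induced growth inhibition is calculated against vehicle-treated cells.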

[2] = NCI Yeast Anticancer Drug Screen. Data for the mec2-1 strain (AID 157); conditions: S. cerevisiae mec2-1 strain, active compounds read high
How it was run: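 Test agents were screened against the mec2-1 yeast strain, with defined DNA repair or cell cycle alteration. Growth was scored as inhibition against vehicle-only controls.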

[3] = NCI Yeast Anticancer Drug Screen. Data for the sgs1 mgt1 strain (AID 161);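 further: 0% = growth of cultures given vehicle only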; conditions: S. cerevisiae sgs1 mgt1 strain, active compounds read high
How it was run: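 Mutant yeast exposed to compound; growth scored against vehicle-only wells.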

[4] = NCI Yeast Anticancer Drug Screen. Data for the cln2 rad14 strain (AID 165);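 further: 0% = growth equal to vehicle treated cultures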; conditions: S. cerevisiae cln2 rad14 strain, active compounds read high
How it was run: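 Growth of compound-exposed yeast (cln2 rad14 genotype) measured and expressed as inhibition relative to vehicle.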

[5] = NCI Yeast Anticancer Drug Screen. Data for the bub3 strain (AID 167); conditions: S. cerevisiae bub3 mutant strain, active compounds read high
How it was run: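 Inhibition values come from growth of compound-treated mutant yeast normalised to vehicle-treated controls.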

[6] = NCI Yeast Anticancer Drug Screen. Data for the mlh1 rad18 strain (AID 175); conditions: S. cerevisiae mlh1 rad18 strain growth inhibition, active compounds read high
How it was run: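 In this whole-cell yeast screen, a strain with altered DNA damage repair is challenged with compound, and its growth is measured against matched vehicle-treated controls.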

[7] = at 5.0 µM (retest, dose inferred, filed as 0.5)
[8] = at 50.0 µM (retest, dose inferred, filed as 5.0)

Compound | growth inhibition [1, 7] | growth inhibition [1, 8] | growth inhibition ([1]; at 50.0 µM) | growth inhibition [2, 7] | growth inhibition [2, 8] | growth inhibition ([2]; at 50.0 µM) | growth inhibition [3, 7] | growth inhibition [3, 8] | growth inhibition ([3]; at 50.0 µM) | growth inhibition [4, 7] | growth inhibition [4, 8] | growth inhibition ([4]; at 50.0 µM) | growth inhibition [5, 7] | growth inhibition [5, 8] | growth inhibition ([5]; at 50.0 µM) | growth inhibition [6, 7] | growth inhibition [6, 8] | growth inhibition ([6]; at 50.0 µM)
O=[N+]([O-])c1ccc2c(c1)N([O-])C1(CCCCC1)[N+]2=O | 25% | 99% (active) | 89% (active) | 24% | 99% (active) | 92.9% (active) | 23% | 97% (active) | 91.2% (active) | 22% | 98% (active) | 88% (active) | 10% | 98% (active) | 91.1% (active) | 37% | 99% (active) | 88.4% (active)
Cc1cc(Cl)cc2c1NC(=O)C2(O)C(C)C(=O)c1ccc(Cl)cc1 (centres undefined) | -2% | 63% | 99.4% (active) | -1% | 71% (active) | 98.5% (active) | 11% | 77% (active) | 99.5% (active) | -1% | 99% (active) | 99.1% (active) | -4% | 99% (active) | 99.5% (active) | -5% | 77% (active) | 98.8% (active)
CC(=O)/C(=C\c1ccc(Cl)cc1Cl)C(=O)CCN(C)C | 4% | 99% (active) | 97.5% (active) | -3% | 99% (active) | 99.3% (active) | 11% | 99% (active) | 97.3% (active) | 4% | 98% (active) | 76% (active) | -1% | 98% (active) | 98% (active) | 1% | 98% (active) | 98.8% (active)
C[N+]1(c2ccccc2)C=C(c2ccccc2)SC1=S (centres undefined) | 7% | 86% (active) | 67.8% | 25% | 68% | 20.6% | -8% | 36% | 60.5% | 1% | 10% | 23.4% | 13% | 67% | 54.8% | 12% | 75% (active) | 74.8% (active)
OC(c1cc(-c2ccccc2)nc2cc(Cl)ccc12)C1CCCCN1 (centres undefined) | -2% | -3% | 8.7% | -3% | 3% | 26.1% | -1% | -2% | 37% | -5% | -4% | 15% | -2% | -5% | 75% (active) | -2% | -3% | 53.6%
C=CS(=O)(=O)c1ccc([N+](=O)[O-])cc1 | -29% | 98% (active) | 99.7% (active) | -7% | 99% (active) | 99.7% (active) | 21% | 98% (active) | 99.5% (active) | -16% | 98% (active) | 99.7% (active) | 20% | 98% (active) | 99.3% (active) | 16% | 97% (active) | 99.2% (active)
CSC(=S)SC(SC)S(C)(=O)=O (centres undefined) | -7% | 0% | 98.5% (active) | -5% | -3% | 99.7% (active) | -5% | -16% | 99.3% (active) | 1% | 2% | 99.1% (active) | -5% | -11% | 99.5% (active) | -8% | -9% | 99.3% (active)
O=[N+]([O-])c1cc(Cl)ccc1S(=O)(=O)c1ccccc1 | -19% | 75% (active) | 77.2% (active) | -31% | 30% | 62.1% | -7% | 57% | 78.8% (active) | 22% | 40% | 47.5% | -13% | 79% (active) | 76.6% (active) | -25% | 75% (active) | 79.7% (active)
CCCCCCC/C=C\C(=O)O | 0% | 13% | 35.5% | 4% | 32% | 17.9% | 1% | 38% | 33.6% | 4% | 25% | 38.9% | 5% | 23% | 6.4% | 1% | 36% | 74.5% (active)
O=C(O)Cc1cccc2cc3c(ccc4ccccc43)cc12 | 15% | 34% | 47.7% | 8% | 32% | 91% (active) | 11% | 47% | 10.1% | -2% | 44% | 96.6% (active) | 2% | 42% | 93.3% (active) | 8% | 44% | 96.7% (active)
Cc1c2ccccc2cc2c1ccc1cccc(F)c12 | 4% | 90% (active) | 84.4% (active) | 11% | 95% (active) | 48% | 1% | 87% (active) | 80.7% (active) | 8% | 93% (active) | 23.9% | 4% | 91% (active) | 79% (active) | 10% | 92% (active) | 59.1%
COC(=O)c1c(C)cccc1C1CN=NC12Cc1ccccc1C2=O (centres undefined) | 24% | 32% | 3.9% | 16% | 12% | 6.25% | 23% | 38% | 32.9% | 24% | 16% | 30.8% | 25% | 30% | 19.6% | 23% | 29% | -32.9%
N#CC(Br)(C#N)Cc1ccccc1 | 1% | 100% (active) | 98.8% (active) | 8% | 100% (active) | 99.6% (active) | -11% | 90% (active) | 99.1% (active) | -10% | 99% (active) | 99.2% (active) | 9% | 100% (active) | 99.5% (active) | -10% | 100% (active) | 99.3% (active)
Cc1ccc(C(C)(C)c2ccc(C(=O)O)cc2)cc1 | -4% | -14% | 25.1% | 3% | 4% | 10.2% | -3% | 0% | 42.5% | 1% | -10% | -12.7% | -6% | -8% | -2.5% | 1% | -7% | 8.9%
COc1ccc(C(C)(C)c2cc3c(cc2OCCO)OCO3)cc1 | -1% | 82% (active) | 89.8% (active) | 1% | 90% (active) | 92.2% (active) | 4% | 92% (active) | 97% (active) | 0% | 70% (active) | 60.1% | 13% | 90% (active) | 90.2% (active) | 1% | 94% (active) | 93.3% (active)
COc1cccc2c1C(=O)c1c(O)c3c(c(O)c1C2=O)C[C@@](O)(C(O)CO)C[C@@H]3OC1CC(N(Cc2ccccc2)Cc2ccccc2)C(O)C(C)O1 (some centres undefined) | 45% | 98% (active) | 86.8% (active) | 13% | 98% (active) | 85.8% (active) | 29% | 98% (active) | 65.6% | 18% | 97% (active) | 45.1% | 20% | 98% (active) | 62% | 50% | 97% (active) | 84% (active)
CN1c2ccccc2C(c2ccccc2)c2ccc(Nc3ccccc3)cc21 (centres undefined) | 94% (active) | 99% (active) | 97.7% (active) | 100% (active) | 100% (active) | 99.6% (active) | 98% (active) | 100% (active) | 99.5% (active) | 95% (active) | 99% (active) | 99.2% (active) | 96% (active) | 99% (active) | 99.3% (active) | 98% (active) | 99% (active) | 99.4% (active)
N#CSCN1C(=O)C2CC=CCC2C1=O (centres undefined) | 14% | 93% (active) | 93% (active) | 2% | 95% (active) | 97.1% (active) | 8% | 94% (active) | 49.5% | 9% | 94% (active) | 49.5% | 6% | 95% (active) | 95.5% (active) | 11% | 96% (active) | 50.4%
